# Laboratory results reported in publication PMC7862700, “An all-to-all approach to the identification of sequence-specific readers for epigenetic DNA modifications on cytosine”.
# Assays:
# Experiment in all cases: DAPPL (digital affinity profiling via proximity ligation, sequencing); 10 mM Tris-HCl pH 7.5, 50 mM NaCl, 1 mM DTT, 4% glycerol, room temperature, 30 min; GST-TFs on glutathione beads, 16-mer random dsDNA library, 0.1% formaldehyde crosslink after washing; high values mean tight binding
# [1] = biological target: T1, FEV (Homo sapiens, UniProt Q99581 1-238); conditions: protein: recombinant; tags: N-terminal GST; dsDNA, one strand shown
# T1 sequence: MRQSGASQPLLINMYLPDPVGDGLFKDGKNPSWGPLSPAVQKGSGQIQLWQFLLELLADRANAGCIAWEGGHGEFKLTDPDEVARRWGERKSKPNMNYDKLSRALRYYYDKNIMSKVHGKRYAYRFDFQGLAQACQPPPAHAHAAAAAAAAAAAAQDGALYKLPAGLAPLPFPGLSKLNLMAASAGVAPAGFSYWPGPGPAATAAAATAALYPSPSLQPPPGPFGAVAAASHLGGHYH
# How it was run: (§1)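 Pools were built from human transcription factors expressed in yeast as GST fusions, captured on glutathione beads and DNA-barcoded, along with a tag-only sample. Incubation with 200 nmole of a 16-mer random double-stranded DNA library lasted 30 min at room temperature in Tris/NaCl/DTT/glycerol buffer, and was followed by washing, 0.1% formaldehyde crosslinking, proximity ligation, PCR amplification and Illumina NextSeq500 sequencing. Binding signal is the quotient of each hexamer's read frequency for a factor and its frequency for the tag-only sample.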
# [2] = biological target: ETV5 (Homo sapiens, UniProt P41161 1-510); conditions: protein: recombinant; tags: N-terminal GST; dsDNA, one strand shown
# Sequence of ETV5 (P41161 whole entry): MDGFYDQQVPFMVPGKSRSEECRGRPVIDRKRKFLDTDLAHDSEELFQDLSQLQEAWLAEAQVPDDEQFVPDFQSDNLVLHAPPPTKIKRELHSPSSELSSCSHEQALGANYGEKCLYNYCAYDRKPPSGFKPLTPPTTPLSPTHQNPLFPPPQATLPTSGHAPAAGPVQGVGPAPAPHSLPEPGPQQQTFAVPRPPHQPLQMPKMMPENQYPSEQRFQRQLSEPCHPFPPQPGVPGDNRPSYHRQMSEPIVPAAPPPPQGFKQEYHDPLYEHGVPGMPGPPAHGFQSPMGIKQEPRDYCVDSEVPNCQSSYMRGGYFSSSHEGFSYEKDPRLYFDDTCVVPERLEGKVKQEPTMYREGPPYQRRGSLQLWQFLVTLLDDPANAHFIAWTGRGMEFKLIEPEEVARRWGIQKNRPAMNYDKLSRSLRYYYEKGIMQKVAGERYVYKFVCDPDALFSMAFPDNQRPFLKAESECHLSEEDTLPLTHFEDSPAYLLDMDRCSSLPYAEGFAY
# How it was run: as §1
# [3] = biological target: HSF1 (Homo sapiens, UniProt Q00613 1-529); conditions: protein: recombinant; tags: N-terminal GST; chain copies: 3; dsDNA, one strand shown
# Sequence of HSF1 (Q00613 whole entry): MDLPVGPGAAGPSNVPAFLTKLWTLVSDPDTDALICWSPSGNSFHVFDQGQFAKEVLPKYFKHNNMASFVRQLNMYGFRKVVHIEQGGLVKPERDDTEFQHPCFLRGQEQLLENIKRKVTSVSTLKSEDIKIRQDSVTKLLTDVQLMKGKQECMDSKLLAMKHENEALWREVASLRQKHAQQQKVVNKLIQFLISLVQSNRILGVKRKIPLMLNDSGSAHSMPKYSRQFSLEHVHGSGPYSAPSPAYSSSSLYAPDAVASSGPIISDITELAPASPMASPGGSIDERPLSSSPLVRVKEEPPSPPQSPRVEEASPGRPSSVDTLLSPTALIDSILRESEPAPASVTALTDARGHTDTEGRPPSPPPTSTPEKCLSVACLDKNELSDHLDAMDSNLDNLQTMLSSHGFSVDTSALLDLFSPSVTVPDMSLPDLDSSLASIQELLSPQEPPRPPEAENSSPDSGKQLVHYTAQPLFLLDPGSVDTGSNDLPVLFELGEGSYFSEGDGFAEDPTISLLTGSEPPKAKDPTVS
# How it was run: as §1
# [4] = biological target: T2, SPIC (Homo sapiens, UniProt Q8N5J4 1-248); conditions: protein: recombinant; tags: N-terminal GST; dsDNA, one strand shown
# T2 sequence: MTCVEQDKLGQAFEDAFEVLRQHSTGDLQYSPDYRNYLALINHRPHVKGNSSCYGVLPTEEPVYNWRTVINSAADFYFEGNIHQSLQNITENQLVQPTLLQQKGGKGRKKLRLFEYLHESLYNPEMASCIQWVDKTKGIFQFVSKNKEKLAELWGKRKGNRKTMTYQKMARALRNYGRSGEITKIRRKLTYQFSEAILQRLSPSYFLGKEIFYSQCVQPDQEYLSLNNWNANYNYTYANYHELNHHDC
# How it was run: as §1
# [5] = biological target: ELF4 (Homo sapiens, UniProt Q99607 1-663); conditions: protein: recombinant; tags: N-terminal GST; dsDNA, one strand shown
# Sequence of ELF4 (Q99607 whole entry): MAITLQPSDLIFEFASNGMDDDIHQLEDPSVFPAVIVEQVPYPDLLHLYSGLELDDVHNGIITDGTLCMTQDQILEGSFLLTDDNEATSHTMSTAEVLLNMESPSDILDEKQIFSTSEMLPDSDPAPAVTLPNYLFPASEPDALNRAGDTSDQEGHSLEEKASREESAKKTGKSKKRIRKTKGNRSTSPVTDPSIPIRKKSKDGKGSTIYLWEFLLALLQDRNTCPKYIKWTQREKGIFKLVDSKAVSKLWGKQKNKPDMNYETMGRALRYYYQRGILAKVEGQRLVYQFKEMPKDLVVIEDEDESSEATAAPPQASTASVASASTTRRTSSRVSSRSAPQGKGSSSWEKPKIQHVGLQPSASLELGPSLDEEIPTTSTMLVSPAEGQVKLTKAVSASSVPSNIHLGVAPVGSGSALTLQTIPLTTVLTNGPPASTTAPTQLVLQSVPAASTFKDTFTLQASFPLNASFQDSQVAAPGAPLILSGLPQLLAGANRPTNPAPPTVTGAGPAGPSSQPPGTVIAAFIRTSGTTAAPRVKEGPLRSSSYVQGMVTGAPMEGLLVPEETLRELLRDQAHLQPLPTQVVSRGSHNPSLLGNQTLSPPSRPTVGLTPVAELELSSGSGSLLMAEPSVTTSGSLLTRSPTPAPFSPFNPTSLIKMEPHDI
# How it was run: as §1
# [6] = biological target: T3, ELK4 (Homo sapiens, UniProt P28324-2 1-405); conditions: protein: recombinant; tags: N-terminal GST; dsDNA, one strand shown
# T3 sequence: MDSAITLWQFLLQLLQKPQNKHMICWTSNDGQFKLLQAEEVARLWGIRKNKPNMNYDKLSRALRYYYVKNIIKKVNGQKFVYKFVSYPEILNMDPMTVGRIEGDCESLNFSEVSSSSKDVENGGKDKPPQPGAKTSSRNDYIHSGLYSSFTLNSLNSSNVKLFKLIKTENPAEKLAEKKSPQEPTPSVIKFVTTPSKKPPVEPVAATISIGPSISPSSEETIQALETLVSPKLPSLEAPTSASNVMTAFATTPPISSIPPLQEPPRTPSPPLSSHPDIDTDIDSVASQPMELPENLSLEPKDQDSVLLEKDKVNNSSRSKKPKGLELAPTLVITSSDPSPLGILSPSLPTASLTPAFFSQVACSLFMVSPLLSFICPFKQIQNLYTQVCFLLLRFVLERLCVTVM
# How it was run: as §1
# [7] = biological target: T4, ETV2 (Homo sapiens, UniProt O00321 1-342); conditions: protein: recombinant; tags: N-terminal GST; dsDNA, one strand shown
# T4 sequence: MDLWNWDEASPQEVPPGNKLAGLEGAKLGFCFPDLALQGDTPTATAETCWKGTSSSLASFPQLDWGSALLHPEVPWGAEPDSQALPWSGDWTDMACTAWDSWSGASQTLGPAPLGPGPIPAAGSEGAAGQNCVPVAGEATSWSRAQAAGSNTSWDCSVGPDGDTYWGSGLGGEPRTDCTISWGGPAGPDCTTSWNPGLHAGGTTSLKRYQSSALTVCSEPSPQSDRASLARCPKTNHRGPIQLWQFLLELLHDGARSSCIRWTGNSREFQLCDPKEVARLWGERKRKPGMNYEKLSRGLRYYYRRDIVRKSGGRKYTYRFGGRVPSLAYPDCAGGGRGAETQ
# How it was run: as §1
# [8] = biological target: T5, ELF3 (Homo sapiens, UniProt P78545 1-371); conditions: protein: recombinant; tags: N-terminal GST; dsDNA, one strand shown
# T5 sequence: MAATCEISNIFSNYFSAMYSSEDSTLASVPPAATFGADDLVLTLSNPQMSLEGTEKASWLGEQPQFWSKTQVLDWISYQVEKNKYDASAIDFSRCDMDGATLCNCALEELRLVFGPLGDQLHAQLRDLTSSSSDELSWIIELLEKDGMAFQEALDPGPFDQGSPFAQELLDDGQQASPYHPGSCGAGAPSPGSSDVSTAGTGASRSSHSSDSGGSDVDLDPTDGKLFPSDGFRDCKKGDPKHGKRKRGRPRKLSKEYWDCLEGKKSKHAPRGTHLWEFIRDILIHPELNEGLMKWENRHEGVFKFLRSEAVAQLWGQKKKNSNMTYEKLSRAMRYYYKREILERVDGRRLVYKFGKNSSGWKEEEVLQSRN
# How it was run: as §1
# [9] = biological target: CRX (Homo sapiens, UniProt O43186 1-299); conditions: protein: recombinant; tags: N-terminal GST; dsDNA, one strand shown
# Sequence of CRX (O43186 whole entry): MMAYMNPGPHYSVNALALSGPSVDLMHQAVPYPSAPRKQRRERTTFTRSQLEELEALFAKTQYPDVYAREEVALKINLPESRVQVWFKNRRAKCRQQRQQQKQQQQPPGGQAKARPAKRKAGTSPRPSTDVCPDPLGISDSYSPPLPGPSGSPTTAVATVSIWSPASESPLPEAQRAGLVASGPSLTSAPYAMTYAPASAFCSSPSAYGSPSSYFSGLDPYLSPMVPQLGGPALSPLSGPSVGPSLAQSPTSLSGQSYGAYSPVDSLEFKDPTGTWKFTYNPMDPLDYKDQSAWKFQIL
# How it was run: as §1
sequence,measurement,setting,value
TATTCT,binding signal,[1],"1.27 fold enrichment (6-mer frequency, TF over GST control)"
same,binding signal,[2],"1.33 fold enrichment (6-mer frequency, TF over GST control)"
same,binding signal,[3],"2.77 fold enrichment (6-mer frequency, TF over GST control)"
same,binding signal,[4],"1.28 fold enrichment (6-mer frequency, TF over GST control)"
same,binding signal,[5],"1.38 fold enrichment (6-mer frequency, TF over GST control)"
same,binding signal,[6],"1.37 fold enrichment (6-mer frequency, TF over GST control)"
same,binding signal,[7],"1.29 fold enrichment (6-mer frequency, TF over GST control)"
same,binding signal,[8],"1.38 fold enrichment (6-mer frequency, TF over GST control)"
same,binding signal,[9],"1.9 fold enrichment (6-mer frequency, TF over GST control)"
